Laboratory results reported in PubChem BioAssay AID1159580 (chemical genetic matrix, 2015).
Hit rate of the full screen: of about 5,500 compounds, about 2,000 (36%) were called active. Another 18% or so got no clear call; they are omitted. No stated cut-off is given here; in the data, active means normalized growth mostly below about 0.91 (no sharp cut-off); inconclusive means no clear call, values can overlap the other calls; inactive means mostly above about 0.92. The list shows a part of the results.

Assay: chemical genetic growth profiling, strain panel (AID 1159580);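 further: tested at 20 µM; growth read once vehicle control cultures reached saturation at 30 °C; 1 = growth at the plate median or of vehicle wells; lower values mean less growth of the strain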
Details: growth OD

Measured: normalized growth

CCn1cc(C(=O)O)c(=O)c2cc(F)c(N3CCNCC3)nc21
inactive: S. cerevisiae deletion strains, locus YJR066W, strain TOR1, hits give low values 0.976 | S. cerevisiae deletion strains, locus YJR075W, strain HOC1, hits give low values 1.01 | S. cerevisiae deletion strains, locus YKL009W, strain mrt4, hits give low values 1.01 | S. cerevisiae deletion strains, locus YKL068W, hits give low values 1.01 | S. cerevisiae deletion strains, locus YKL085W, strain MDH1 (second series), hits give low values 1.01 | S. cerevisiae deletion strains, locus YKL085W, strain MDH1, hits give low values 1.01 | S. cerevisiae deletion strains, locus YKL160W, strain elf1, hits give low values 1 | S. cerevisiae deletion strains, locus YKL190W, strain CNB1, hits give low values 1.02 | S. cerevisiae deletion strains, locus YKR001C, strain vps1, hits give low values 1.02 | S. cerevisiae deletion strains, locus YKR026C, strain gcn3, hits give low values 0.989 | S. cerevisiae deletion strains, locus YKR091W, strain srl3, hits give low values 0.983 | S. cerevisiae deletion strains, locus YLL001W, strain dnm1, hits give low values 0.991 | S. cerevisiae deletion strains, locus YLL026W, hits give low values 0.992 | S. cerevisiae deletion strains, locus YLL041C, strain sdh2, hits give low values 0.964 | S. cerevisiae deletion strains, locus YLR027C, strain aat2, hits give low values 0.989 | S. cerevisiae deletion strains, locus YLR039C, strain RIC1, hits give low values 1.01 | S. cerevisiae deletion strains, locus YLR058C, strain SHM2, hits give low values 1.02 | S. cerevisiae deletion strains, locus YLR102C, strain apc9, hits give low values 1.01 | S. cerevisiae deletion strains, locus YLR113W, strain HOG1, hits give low values 1.08 | S. cerevisiae deletion strains, locus YLR221C, strain rsa3, hits give low values 0.984 | S. cerevisiae deletion strains, locus YLR258W, strain gsy2, hits give low values 0.987 | S. cerevisiae deletion strains, locus YLR262C, strain YPT6 (second series), hits give low values 0.945 | S. cerevisiae deletion strains, locus YLR262C, strain YPT6, hits give low values 1.03 | S. cerevisiae deletion strains, locus YLR268W, strain sec22, hits give low values 1.01 | S. cerevisiae deletion strains, locus YLR320W, strain mms22, hits give low values 0.999 | S. cerevisiae deletion strains, locus YLR330W, strain CHS5, hits give low values 1.01 | S. cerevisiae deletion strains, locus YLR342W, strain FKS1 (second series), hits give low values 1.03 | S. cerevisiae deletion strains, locus YLR342W, strain FKS1, hits give low values 0.981 | S. cerevisiae deletion strains, locus YLR357W, strain rsc2, hits give low values 0.897 | S. cerevisiae deletion strains, locus YLR370C, strain arc18, hits give low values 0.975 | S. cerevisiae deletion strains, locus YLR371W, strain rom2, hits give low values 1.02 | S. cerevisiae deletion strains, locus YLR384C, strain iki3, hits give low values 0.983 | S. cerevisiae deletion strains, locus YLR418C, strain cdc73, hits give low values 1.01 | S. cerevisiae deletion strains, locus YML016C, strain PPZ1, hits give low values 1.01 | S. cerevisiae deletion strains, locus YML032C, strain rad52, hits give low values 1.02 | S. cerevisiae deletion strains, locus YML120C, strain ndi1, hits give low values 0.983 | S. cerevisiae deletion strains, locus YML124C, strain tub3, hits give low values 1.01 | S. cerevisiae deletion strains, locus YMR058W, strain fet3, hits give low values 0.982 | S. cerevisiae deletion strains, locus YMR078C, strain ctf18, hits give low values 1 | S. cerevisiae deletion strains, locus YMR125W, strain sto1, hits give low values 0.973 | S. cerevisiae deletion strains, locus YMR129W, hits give low values 0.981 | S. cerevisiae deletion strains, locus YMR205C, strain PFK2, hits give low values 1.01 | S. cerevisiae deletion strains, locus YMR223W, strain ubp8, hits give low values 1.02 | S. cerevisiae deletion strains, locus YMR231W, strain pep5, hits give low values 0.991 | S. cerevisiae deletion strains, locus YMR307W, strain GAS1, hits give low values 1.02 | S. cerevisiae deletion strains, locus YNL067W, strain RPL9B, hits give low values 1 | S. cerevisiae deletion strains, locus YNL071W, strain lat1, hits give low values 0.968 | S. cerevisiae deletion strains, locus YNL153C, strain GIM3, hits give low values 0.99 | S. cerevisiae deletion strains, locus YNL183C, strain NPR1, hits give low values 0.982 | S. cerevisiae deletion strains, locus YNL209W, strain ssb2, hits give low values 0.971 | S. cerevisiae deletion strains, locus YNL233W, strain BNI4, hits give low values 0.978 | S. cerevisiae deletion strains, locus YNL248C, strain rpa49, hits give low values 0.989 | S. cerevisiae deletion strains, locus YNL250W, strain rad50, hits give low values 1.03 | S. cerevisiae deletion strains, locus YNL271C, strain bni1, hits give low values 1.02 | S. cerevisiae deletion strains, locus YNL298W, strain CLA4, hits give low values 1.01 | S. cerevisiae deletion strains, locus YNL307C, strain MCK1, hits give low values 1.02 | S. cerevisiae deletion strains, locus YNL322C, strain KRE1 (second series), hits give low values 0.976 | S. cerevisiae deletion strains, locus YNR049C, strain mso1, hits give low values 0.981 | S. cerevisiae deletion strains, locus YNR052C, strain pop2, hits give low values 1.02 | S. cerevisiae deletion strains, locus YOL006C, strain TOP1, hits give low values 1.02 | S. cerevisiae deletion strains, locus YOL012C, strain htz1 1.02 | S. cerevisiae deletion strains, locus YOL147C, strain pex11, hits give low values 1.02 | S. cerevisiae deletion strains, locus YOR001W, strain rrp6, hits give low values 0.987 | S. cerevisiae deletion strains, locus YOR061W, strain CKA2, hits give low values 1.02 | S. cerevisiae deletion strains, locus YOR069W, strain VPS5, hits give low values 1.01 | S. cerevisiae deletion strains, locus YOR070C, strain gyp1, hits give low values 0.993 | S. cerevisiae deletion strains, locus YOR080W, strain dia2, hits give low values 0.993 | S. cerevisiae deletion strains, locus YOR083W, strain WHI5, hits give low values 0.99 | S. cerevisiae deletion strains, locus YOR106W, strain vam3, hits give low values 0.988 | S. cerevisiae deletion strains, locus YOR136W, strain idh2, hits give low values 1.01 | S. cerevisiae deletion strains, locus YOR144C, strain elg1, hits give low values 1.01 | S. cerevisiae deletion strains, locus YOR184W, strain ser1, hits give low values 1.02 | S. cerevisiae deletion strains, locus YOR231W, strain MKK1, hits give low values 1.05 | S. cerevisiae deletion strains, locus YOR265W, strain rbl2, hits give low values 0.986 | S. cerevisiae deletion strains, locus YOR270C, strain vph1, hits give low values 0.991 | S. cerevisiae deletion strains, locus YOR290C, strain snf2, hits give low values 0.961 | S. cerevisiae deletion strains, locus YOR316C, strain cot1, hits give low values 1.02 | S. cerevisiae deletion strains, locus YPL051W, strain arl3, hits give low values 0.994 | S. cerevisiae deletion strains, locus YPL078C, strain atp4, hits give low values 0.984 | S. cerevisiae deletion strains, locus YPL106C, strain sse1, hits give low values 0.947 | S. cerevisiae deletion strains, locus YPL240C, strain hsp82, hits give low values 0.977 | S. cerevisiae deletion strains, locus YPL241C, strain CIN2, hits give low values 1.01 | S. cerevisiae deletion strains, locus YPL256C, strain CLN2, hits give low values 1.04 | S. cerevisiae deletion strains, locus YPR119W, strain clb2, hits give low values 1.01 | S. cerevisiae deletion strains, locus YPR141C, strain kar3, hits give low values 1.01 | S. cerevisiae deletion strains, locus YPR163C, strain tif3, hits give low values 1.03 | S. cerevisiae deletion strains, locus YPR167C, strain met16, hits give low values 1.01 | S. cerevisiae deletion strains, strain wtn01, hits give low values 1.01 | S. cerevisiae strains, strain wild type, hits give low values 1.02
